Source: PubChem BioAssay (NCATS)
Several values for one entry are separate records, joined by “and”; a condition that tells them apart may be missing. Identical values can stand only once. Results filed as inconclusive are left out. Activity calls are given as the source filed them. Calls come from the whole dose curve; as a rule, active = well fitted curve in the direction sought with a large enough effect; inconclusive = small, poorly fitted or top-dose-only effect, or another doubt; inactive = no such curve, though single readings can be large; an effect the other way counts as inactive or inconclusive.

Experiments:
[1] = qHTS of pediatric cancer cell lines to identify multiple opportunities for drug repurposing: Primary screen for A673 cells (AID 1347092); note: nearly all actives have a fitted effect of over 45% in size; note: potency is the fitted concentration of half-maximal effect
How it was run: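 48 h compound exposure, A673, 500-1,000 cells/well, 37 degrees C/5% CO2. MIPE: 11-point, 0.78 nM-46 µM; NPC: 8-point, 0.59 nM-46 µM (final). Readout CellTiter-Glo luminescence after 15 min RT.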

[2] = qHTS of pediatric cancer cell lines to identify multiple opportunities for drug repurposing: Primary screen for SK-N-MC cells (AID 1347093); note: potency is the fitted concentration of half-maximal effect
How it was run: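 Metabolically active cells were quantified by ATP-dependent luminescence (CellTiter-Glo, 15 min at room temperature) following 48 h treatment. Cells had been plated at 500-1,000 per well and settled for 5 h beforehand.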

[3] = qHTS of pediatric cancer cell lines to identify multiple opportunities for drug repurposing: Primary screen for BT-37 cells (AID 1347094); note: potency is the fitted concentration of half-maximal effect
How it was run: (§1)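 Viability was measured as metabolically active cells after 48 hours of treatment, read by CellTiter-Glo luminescence. Compounds were tested at multiple final concentrations, giving concentration-response curves.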

[4] = qHTS of pediatric cancer cell lines to identify multiple opportunities for drug repurposing: Primary screen for NB-EBc1 cells (AID 1347095); note: potency is the fitted concentration of half-maximal effect
How it was run: as §1

[5] = qHTS of pediatric cancer cell lines to identify multiple opportunities for drug repurposing: Primary screen for Saos-2 cells (AID 1347097); note: nearly all actives have a fitted effect of over 40% in size; note: potency is the fitted concentration of half-maximal effect
How it was run: as §1

[6] = qHTS of pediatric cancer cell lines to identify multiple opportunities for drug repurposing: Primary screen for SK-N-SH cells (AID 1347098); note: nearly all actives have a fitted effect of over 65% in size; note: potency is the fitted concentration of half-maximal effect
How it was run: (§2)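 Cells (500-1,000/well) rested 5 h, then received compounds for 48 h; metabolically active cells were measured by CellTiter-Glo luminescence. Final concentrations spanned up to 46 µM (MIPE, 11-point) or 0.59 nM-46 µM (NPC, 8-point) in primary screens, 11-point in follow-ups.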

[7] = qHTS of pediatric cancer cell lines to identify multiple opportunities for drug repurposing: Primary screen for Rh18 cells (AID 1347102); note: nearly all actives have a fitted effect of over 65% in size; note: potency is the fitted concentration of half-maximal effect
How it was run: as §2

[8] = qHTS of pediatric cancer cell lines to identify multiple opportunities for drug repurposing: Primary screen for OHS-50 cells (AID 1347103); note: nearly all actives have a fitted effect of over 40% in size; note: potency is the fitted concentration of half-maximal effect
How it was run: as §2

[9] = qHTS of pediatric cancer cell lines to identify multiple opportunities for drug repurposing: Primary screen for RD cells (AID 1347104); note: nearly all actives have a fitted effect of over 55% in size; note: potency is the fitted concentration of half-maximal effect
How it was run: as §1

[10] = qHTS of pediatric cancer cell lines to identify multiple opportunities for drug repurposing: Primary screen for MG 63 (6-TG R) cells (AID 1347105); note: nearly all actives have a fitted effect of over 50% in size; note: potency is the fitted concentration of half-maximal effect
How it was run: as §1

[11] = qHTS of pediatric cancer cell lines to identify multiple opportunities for drug repurposing: Primary screen for Rh30 cells (AID 1347107); note: nearly all actives have a fitted effect of over 75% in size; note: potency is the fitted concentration of half-maximal effect
How it was run: as §2

[12] = qHTS of pediatric cancer cell lines to identify multiple opportunities for drug repurposing: Primary screen for Rh41 cells (AID 1347108); note: nearly all actives have a fitted effect of over 70% in size; note: potency is the fitted concentration of half-maximal effect
How it was run: as §1

[13] = qHTS of pediatric cancer cell lines to identify multiple opportunities for drug repurposing: Confirmatory screen for A673 cells (AID 1347110);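 note: cells exposed to compound for 48 h before the viability read; nearly all actives have a fitted effect of over 65% in size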; note: potency is the fitted concentration of half-maximal effect
How it was run: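 Concentration-response curves came straight from titrations: 11 points (0.78 nM to 46 µM) for MIPE and several concentrations (0.59 nM to 46 µM) for NPC in primary, 11 points in follow-up. Readout: ATP luminescence at 48 h.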

[14] = qHTS of pediatric cancer cell lines to identify multiple opportunities for drug repurposing: Confirmatory screen for SK-N-MC cells (AID 1347111);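 note: potency is the fitted concentration of half-maximal effect; cells exposed to compound for 48 h before the readout; nearly all actives have a fitted effect of over 70% in size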
How it was run: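 Seed 500-1,000 cells/well; rest 5 h at 37 degrees C. Pin-transfer compounds, 11-point titration. Incubate 48 h. Add CellTiter-Glo, 15 min RT, read luminescence.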

[15] = qHTS of pediatric cancer cell lines to identify multiple opportunities for drug repurposing: Primary screen for U-2 OS cells (AID 1347096); note: nearly all actives have a fitted effect of over 50% in size
How it was run: as §2

[16] = qHTS of pediatric cancer cell lines to identify multiple opportunities for drug repurposing: Primary screen for BT-12 cells (AID 1347101); note: nearly all actives have a fitted effect of over 25% in size; note: potency is the fitted concentration of half-maximal effect
How it was run: as §2

[17] = qHTS of pediatric cancer cell lines to identify multiple opportunities for drug repurposing: Primary screen for control Hh wild type fibroblast cells (AID 1347106);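 note: series mostly up to about 46 µM; a drop in luminescence marks cytotoxicity and a rise apparent proliferation; nearly all actives have a fitted effect of over 55% in size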
How it was run: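 Viability after 48 h compound treatment at 37C, 500-1,000 cells/well, read as ATP luminescence with CellTiter-Glo. Primary screens used 11-point (MIPE, 0.78 nM-46 µM) or 8-point (NPC, 0.59 nM-46 µM) final concentrations; follow-up screens used 11-point dilutions.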

[18] = qHTS of pediatric cancer cell lines to identify multiple opportunities for drug repurposing: Primary screen for NB1643 cells (AID 1347099); note: nearly all actives have a fitted effect of over 50% in size; note: potency is the fitted concentration of half-maximal effect
How it was run: as §1

[19] = qHTS of pediatric cancer cell lines to identify multiple opportunities for drug repurposing: Primary screen for LAN-5 cells (AID 1347100); note: potency is the fitted concentration of half-maximal effect
How it was run: as §2

[20] = qHTS of pediatric cancer cell lines to identify multiple opportunities for drug repurposing: Confirmatory screen for NB1643 cells (AID 1347109); note: nearly all actives have a fitted effect of over 45% in size; note: potency is the fitted concentration of half-maximal effect
How it was run: as §2

Measured: Potency

COc1ccc(-c2ccc3c(N4CCOC[C@H]4C)nc(N4CCOC[C@H]4C)nc3n2)cc1CO
inactive: [6] | [11]
active: [1] 23.5 nM | [2] 4.7 nM | [3] 54.4 nM | [4] 33.2 nM | [5] 469 nM | [7] 132 nM | [8] 54.4 nM | [9] 37.2 nM | [10] 18.7 nM | [12] 41.8 nM | [13] 117 nM | [14] 827 nM

COc1ccc(-c2oc3cc(OC)ccc3c2C(=O)c2ccc(C#N)cc2)cc1
inactive: [15] | [7] | [17] | [13]
active: [1] 93.5 nM | [2] 4180 nM | [3] 685 nM | [4] 7430 nM | [6] 24100 nM | [16] 1090 nM | [8] 968 nM

O=NN(CCCl)C(=O)NCCCl
inactive: [1] | [2] | [3] | [15] | [5] | [6] | [18] | [19] | [16] | [7] | [8] | [9] | [10] | [17] | [12] | [20]
active: [13] 16500 nM

CCOc1cc(N2CCC(O)CC2)ccc1Nc1ncc2c(n1)N(C)c1ccccc1C(=O)N2C
inactive: [17]
active: [1] 4.7 nM | [2] 332 nM | [3] 54.4 nM | [4] 833 nM | [5] 118 nM | [6] 4290 nM | [19] 93.5 nM | [16] 86.3 nM | [8] 43.2 nM | [9] 148 nM | [10] 3720 nM | [12] 2960 nM | [20] 16500 nM | [13] 46.5 nM | [14] 1170 nM

NC(=O)c1ccc(-c2nc(-c3ccc4c(c3)OCO4)c(-c3ccccn3)[nH]2)cc1
inactive: [1] | [2] | [4] | [15] | [5] | [6] | [18] | [19] | [16] | [7] | [8] | [9] | [10] | [17] | [11] | [12]

CC(C)(C)OC(=O)CN(Cc1ccc(Cl)cc1)Cc1ccc([N+](=O)[O-])s1
active: [2] 20900 nM
inactive: [1] | [3] | [15] | [6] | [7] | [10] | [17]

CS(=O)(=O)Oc1ccc2c(NC(N)=O)c(C(=O)c3ccc(Cl)cc3Cl)oc2c1
inactive: [11]
active: [1] 2350 nM | [2] 1480 nM | [3] 3430 nM | [4] 4180 nM | [6] 15200 nM | [18] 3720 nM | [7] 2350 nM | [8] 1530 nM | [9] 13200 nM | [10] 18700 nM

Oc1cccc(-c2nc(N3CCOCC3)c3oc4ncccc4c3n2)c1
active: [1] 2150 nM | [2] 48.1 nM | [3] 444 nM | [4] 191 nM | [5] 340 nM | [6] 879 nM | [18] 215 nM | [19] 960 nM | [7] 303 nM | [8] 444 nM | [9] 241 nM | [10] 85.5 nM | [11] 13600 nM | [12] 382 nM | [20] 2400 nM | [13] 1850 nM | [14] 759 nM

NC(=O)C1CCCc2c1[nH]c1ccc(Cl)cc21 (stereo not drawn)
active: [1] 23500 nM | [2] 26400 nM
inactive: [3] | [4] | [15] | [19] | [16] | [7] | [10] | [17]

O=C(O)[C@@H](c1ccc(OCc2ccc3ccccc3n2)cc1)C1CCCC1
inactive: [1] | [2] | [3] | [15] | [5] | [6] | [19] | [16] | [7] | [9] | [10] | [17] | [11]

OCCn1cc(-c2cnc3nnn(Cc4ccc5ncccc5c4)c3n2)cn1
inactive: [1] | [2] | [4] | [15] | [5] | [6] | [18] | [19] | [16] | [7] | [8] | [9] | [10] | [17] | [11]

COc1nc(-c2ccc3c(c2)OCO3)n(-c2ccc(NC(=O)CSc3ccccc3)cc2)n1
inactive: [1] | [2] | [3] | [4] | [15] | [6] | [18] | [16] | [7] | [9] | [10] | [17] | [12]

Cn1cnc([N+](=O)[O-])c1Sc1ncnc2nc[nH]c12
inactive: [2] | [5] | [7] | [9] | [10] | [17] | [11]
active: [1] 762 nM and 1.06 µM and 1.18 µM | [3] 994 nM and 1.38 µM and 1.53 µM | [18] 12100 nM | [8] 1.4 µM and 3.47 µM and 3.06 µM | [13] 1890 nM
